Inconclusive results are not listed. Activity calls are given as the source filed them. The call rests on the fitted dose curve; in most records, active means well fitted inhibition curve with a large enough effect; inconclusive means small, poorly fitted or top-dose-only effect; inactive means flat fitted curve, though single readings scatter.
Test system: HACAT
Assay: qHTS assay to identify novel small-molecules to repurpose for Merkel cell carcinoma treatment (AID 1296009); further: nearly all actives have a fitted effect of over 60% in size
Conditions: MCC and control cell lines, CellTiter-Glo viability, 72 h; at 44.8 µM (top of the series) unless noted
Outline: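 qHTS format: cells treated with library compounds in DMSO across 8 (NPC) or 11 (MIPE) concentrations. Readout after 72 hr at 37 degree celsius was CellTiter-Glo luminescence.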

Question: For C=C1CCC2C(C)(C(=O)O)CCCC2(C)C1CC/C(C)=C\CO (centres undefined), which outcome is on record?
Answer: inactive

Question: With CN[C@H](CNC(=O)N1CCC[C@@H]([C@@H](OCCNC(=O)OC)c2cccc(Cl)c2)C1)C[C@H]1CCCOC1 as the compound, how does the outcome read?
Answer: inactive

Question: For COc1cc(C2Oc3c(OC)cc(/C=C/C(=O)OC4CC(O)(C(=O)O)CC(O)C4O)cc3C2CO)ccc1O (centres undefined), which outcome is on record?
Answer: inactive [at 17.4 µM]

Question: How did the outcome turn out when CC[C@@H](C)[C@H](N)C(=O)N1Cc2ccccc2C1 was run?
Answer: inactive

Question: For CC(=O)OC1CC(C(C)(C)O)OC2CCC3(C)OC4=C(C(=O)C=C5C(C)C(OC(C)=O)C6(C)C(C)OC546)C(O)C3C12C (centres undefined), which outcome is on record?
Answer: inactive [at 17.4 µM]

Question: With C[C@@H]1O[C@@H](O[C@H]2[C@H](O)[C@@H](O)[C@H](OC[C@H]3O[C@@H](OC(=O)[C@]45CCC(C)(C)C[C@H]4C4=CCC6[C@@]7(C)C[C@@H](O)[C@H](O)[C@@](C)(CO)C7[C@H](O)C[C@@]6(C)[C@]4(C)CC5)[C@H](O)[C@@H](O)[C@@H]3O)O[C@@H]2CO)[C@H](O)[C@H](O)[C@H]1O (some centres undefined) as the compound, how does the outcome read?
Answer: inactive [at 9.27 µM]

Question: For CC1=CC(=O)C2C(C)(C)CCC[C@]2(C)[C@H]1CC[C@H](C)CC(=O)O (some centres undefined), which outcome is on record?
Answer: inactive

Question: With C[C@H]1CC(=O)C2=C(C1)C(O)C(O)[C@@]1(O)[C@H]2C(=O)c2cccc(O)c2[C@@H]1O (some centres undefined) as the compound, how does the outcome read?
Answer: inactive

Question: Which outcome does the source give for CC(=O)OC(C)(C)/C=C/C(=O)[C@](C)(O)C1[C@H](O)C[C@@]2(C)[C@@H]3CC=C4[C@@H](C[C@H](O[C@@H]5O[C@H](CO)[C@@H](O)[C@H](O)[C@H]5O)C(=O)C4(C)C)[C@]3(C)C(=O)C[C@]12C (some centres undefined) here?
Answer: inactive [at 17.4 µM]
